This passage reports INHIBITION results from ChEMBL document CHEMBL4513216, “Probing the Open Global Health Chemical Diversity Library for Multistage-Active Starting Points for Next-Generation Antimalarials” (ACS Infect Dis, 2020).

Each structure is given as a SMILES string. The whole screen tested about 69,000 compounds, of which about 8,600 (12%) showed an effect of 50% or more. Many of the other results were omitted from the sample, so strong results are more common in it than they were.

This experiment concerns Plasmodium berghei. The experiment can be described thus: Screen against P. berghei liver stage (PbLuc), transformed with Luciferase, at 10uM. In kind it is functional, HepG2. The note with it: tested at 10 uM.
As for `CN1CCCCC[C@@H]2[C@@H]1[C@H](c1ccccc1)CN2C(=O)c1cccnc1`, the INHIBITION is recorded as 47.2%.
Consider `COCc1csc(NC(=O)N2CCC(Cc3cnn(C)c3)C2)n1` (configuration not stated), for which the INHIBITION amounted to -27.8%.
With `CC(O)CN1CCC(CNCc2cccc(OC(F)(F)F)c2)CC1` (configuration not stated), the INHIBITION was determined as 35.4%.
The result for `Cc1cc(F)c2c(c1)CCCN2Cc1cc(=O)n(C)c(=O)n1C` reads -14.2%.
The result for `CCc1cn[nH]c1C1CCN(c2cc(C)c3cc(OC)ccc3n2)CC1` reads 26.6%; that for `CCCn1ncc(C(=O)N(CCOC)Cc2c(C)nn(CC)c2C)c1C`, -89.3%.
Under `COC(=O)CSCc1noc(-c2ccc(C)cc2)n1` stands 91.3%; under `O=C(C1CC1)N1CC[C@H]2C(=O)N(c3ccsc3)CCO[C@H]2C1`, 33%.
As for `CC(C)(C)C(=O)NCCn1ccc(-c2ccccn2)n1`, the INHIBITION is listed as -43.7%.
Regarding `O=S(=O)(CC1CCCN1S(=O)(=O)C1CC1)c1ccccc1` (configuration not stated), the INHIBITION was 7.77%.
The result for `CCS(=O)(=O)N1CCc2c(CN(C)Cc3ccco3)cncc2C1` reads 20.2%; that for `COc1cccc(CC(=O)N2CCCC(c3n[nH]c4nccnc34)C2)c1` (configuration not stated), 2.71%; that for `CC(C)c1cc(NC(=O)CN2CCC(N3CCCCC3)CC2)on1`, 74.1%.
Under `CN(CCc1ccccc1)Cc1cc(C(=O)N2CCN(C)C(=O)C2)no1` stands -13.2%.
The result for `CC(OCC1CC1)C(=O)Nc1cccc(C(=O)Nc2ccccn2)c1` (configuration not stated) reads 36.5%; that for `O=C1OCCC1N1CCN(c2cnccn2)CC1` (configuration not stated), 3.69%.
With `Cc1noc(C(C)C)c1C(=O)NCc1cccnc1`, the INHIBITION was found to be 34.7%.
Regarding `O=C(NCc1ccc2nonc2c1)C1CCN(C(=O)C2CCC2)CC1`, the INHIBITION is -119%.
Consider `O=C(NCCCn1nc2ccccn2c1=O)NC(C1CC1)C1CC1`, for which the INHIBITION is 16.3%.
Under `Cc1nc(-c2ccccc2)n(CC(=O)NC(C)(C)C)n1` stands 16.8%.
As for `CCn1cnnc1C1CCN(C(=O)c2cc3c(s2)CCCC3)CC1`, the INHIBITION amounted to 13.3%.
Turning to `CCc1ccc(CN2C[C@@H]3COC[C@H](NS(C)(=O)=O)[C@@H]3C2)o1`, the INHIBITION turned out to be -12.2%.
Under `Cc1occc1C(=O)NCc1cccnc1N(C)C` stands 33.15%; under `COc1ccsc1C(=O)NC1CCN(c2ccc(C#N)cc2)CC1`, 52.6%; under `CC(=O)N1CCCn2nc(CNS(=O)(=O)Cc3ccccc3)cc2C1`, -3.83%.
For the compound `COc1ccc(N2CCN(CC(O)c3cc(C)ccc3C)CC2)cc1` (configuration not stated), the INHIBITION was 69.8%.
The result for `CC(C)n1cnnc1CN(C)C(=O)CCn1cnc2ccccc2c1=O` reads -17.6%; that for `CN1C(=O)CCCC12CCCN(Cc1nccs1)C2` (configuration not stated), 16.9%.
The result for `CSCC(=O)NS(=O)(=O)c1ccc2c(c1)OCCO2` reads 8.315%; that for `Cn1ccnc1CN1CCC2(CC1)Cc1ccccc1CNC2=O`, 23.6%; that for `OCCN1CCN(Cc2cc3c(cc2Br)OCCO3)CC1`, 31.5%.
For `Cc1ccc(C(CCNCCCN(C)C)C2CCOC(C)(C)C2)cc1` (configuration not stated), the INHIBITION stood at 32.3%.
The result for `O=C1CC(c2ccncc2)C2(CCN(C(=O)c3ccc[nH]3)CC2)N1` (configuration not stated) reads 33.5%; that for `O=S(=O)(Cc1ccc(Br)cc1)NCCO`, 28.5%.
`Cc1ccc(CN2CCOC3(COCCN(Cc4ccncc4)C3)C2)o1` (configuration not stated): the INHIBITION is 14%.
Under `CNC(=O)c1ccc(CN(C)c2ccc(C(F)(F)F)cn2)cc1` stands 58.3%.
Under `CCS(=O)(=O)N1C[C@@H](O)[C@H](N(C)Cc2ccc(F)cc2)C1` stands 11.94%; under `Cn1cc(C(=O)NCc2cncc3c2CCN(CC2CC2)C3)cn1`, 28.5%; under `Cc1cc(S(=O)(=O)N2CCC(N3CCC(O)C3)CC2)c(Cl)cc1Cl` (configuration not stated), 71.1%.
Under `N#Cc1ccc(N2CCC3(CC2)CC(N2CCOCC2)CO3)cc1` (configuration not stated) stands 73.2%; under `COc1ccc2c(c1)c(-c1nc(C)ncc1CN)cn2C`, 27.6%; under `COCCN1CCN(C(C)C(=O)Nc2ccnn2C(C)C)CC1` (configuration not stated), 11.8%.
As for `CC(=O)N(Cc1noc(C2CC2)n1)C1CCN(CC2CCOCC2)C1` (configuration not stated), the INHIBITION worked out at 56.6%.
Under `CCCOc1ccc(C(=O)Oc2cc(=O)n3cccc(C)c3n2)cc1` stands 0.207%; under `O=C(Cc1ccon1)NC1CCCN(c2ccccc2F)C1=O` (configuration not stated), 9.72%; under `CC(=O)NC1CCCc2c1[nH]c1ccc(F)cc21` (configuration not stated), 62.4%.
Under `Cc1cc(N2CCCN(C(=O)Cc3csc(C)n3)CC2)ccn1` stands -13.2%; under `CS(=O)(=O)c1ccc(CNC(=O)N2CCC(C(N)=O)CC2)cc1`, -60.8%.
The result for `CC(NC(=O)c1cccs1)C(=O)NS(=O)(=O)c1ccc(C#N)cc1` (configuration not stated) reads 42.1%; that for `CC(=O)c1ccc(C(=O)NCc2cccnc2N2CCCC(O)C2)s1` (configuration not stated), 69.7%; that for `Cc1nc(CN2C(=O)CC[C@@H]3[C@H]2CCN3C(=O)c2ccccn2)cs1`, 48.6%.
For the compound `CC(C)CN1CCCC1c1ccc(C(=O)Nc2cc[nH]n2)s1` (configuration not stated), the INHIBITION was 22.3%.
